Here are results for eleven compounds from PubChem BioAssay (Tox21).

A short description of assay [1]: Human pregnane X receptor (PXR) small molecule agonists, qHTS cell viability counter screen (AID 1346977). Also: nearly all actives have a fitted effect of over 50% in size. Also: potency is read from the fitted curve at half-maximal effect. In a few lines:
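Readout is CellTiter-Fluor fluorescence from PXR-Luc HepG2 cells. Plated cells rested 5hr, then were treated with compounds for 24hr at 37C and 5% CO2, with reagent present during the last hour.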

Assay [2] in a line: Caspase-3/7 induction in HepG2 cells by small molecules, qHTS assay (AID 1346978). Also: nearly all actives have a fitted effect of over 15% in size. In a few lines:
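Caspase-3/7 induction was measured by Caspase-Glo 3/7 luminescence (30 min, room temperature) after a 17 hr compound exposure of wild-type HepG2 cells seeded at 2,000 per well and pre-incubated 5 hr.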
(In general: qHTS replaces the single test concentration by a dilution series.)

Assay [3] in a line: Caspase-3/7 induction in CHO-K1 cells by small molecules, qHTS cell viability counter screen (AID 1346979). Also: nearly all actives have a fitted effect of over 35% in size. Also: potency is read from the fitted curve at half-maximal effect. In a few lines:
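To flag cytotoxic compounds, treated CHO-K1 wild-type cells were given CellTiter-Fluor at 16hr and read fluorescently after 1hr at 37C; the caspase-3/7 luminescence was measured in these same wells.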

Assay [4] can be described thus: Caspase-3/7 induction in CHO-K1 cells by small molecules, qHTS assay (AID 1346980). Also: nearly all actives have a fitted effect of over 15% in size. In a few lines:
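Luminescent Caspase-Glo 3/7 read (30min, room temperature) quantified apoptosis induction. Cells were wild-type CHO-K1, treated with compound for 17hr at 37 C and 5% CO2.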

Assay [5] in a line: Caspase-3/7 induction in HepG2 cells by small molecules, qHTS cell viability counter screen (AID 1346981). Also: nearly all actives have a fitted effect of over 30% in size. Also: potency is read from the fitted curve at half-maximal effect. In a few lines: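 CellTiter-Fluor fluorescence measured viability in the same wells used for Caspase-Glo 3/7. HepG2 (wild type) at 2,000 cells/well were pre-incubated 5 hr, dosed, and given reagent at 16 hr, with 1 hr further at 37C.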
The target of assay [6] is Nuclear receptor subfamily 1 group I member 2 (Homo sapiens) (UniProt O75469). Description: Human pregnane X receptor (PXR) small molecule agonists, qHTS assay (AID 1346982). Also: nearly all actives have a fitted effect of over 35% in size. Also: potency is read from the fitted curve at half-maximal effect. In outline:
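Agonist mode: luminescence from ONE-Glo after 24 h compound exposure at 37C in HepG2 cells carrying hPXR-responsive CYP3A4 luciferase, plated in charcoal-stripped serum medium 5 h beforehand.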

The target of assay [7] is Cytochrome P450 2D6 (Homo sapiens) (UniProt P10635). Put plainly: Cytochrome P450 Family 2 Subfamily D Member 6 (CYP2D6) small molecule antagonists: luciferase reporter qHTS assay (AID 1671196). Also: nearly all actives have a fitted effect of over 50% in size. Also: potency is read from the fitted curve at half-maximal effect. In outline: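 CYP2D6 activity was followed as luminescence from its luciferin product after a 1 h NADPH-driven reaction at room temperature. Enzyme-substrate mix and compound were pre-incubated for 10 min, and the signal was read 20 min after adding detection reagent.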
Cytochrome P450 2D6 (Homo sapiens), sequence (P10635 whole entry, looked up): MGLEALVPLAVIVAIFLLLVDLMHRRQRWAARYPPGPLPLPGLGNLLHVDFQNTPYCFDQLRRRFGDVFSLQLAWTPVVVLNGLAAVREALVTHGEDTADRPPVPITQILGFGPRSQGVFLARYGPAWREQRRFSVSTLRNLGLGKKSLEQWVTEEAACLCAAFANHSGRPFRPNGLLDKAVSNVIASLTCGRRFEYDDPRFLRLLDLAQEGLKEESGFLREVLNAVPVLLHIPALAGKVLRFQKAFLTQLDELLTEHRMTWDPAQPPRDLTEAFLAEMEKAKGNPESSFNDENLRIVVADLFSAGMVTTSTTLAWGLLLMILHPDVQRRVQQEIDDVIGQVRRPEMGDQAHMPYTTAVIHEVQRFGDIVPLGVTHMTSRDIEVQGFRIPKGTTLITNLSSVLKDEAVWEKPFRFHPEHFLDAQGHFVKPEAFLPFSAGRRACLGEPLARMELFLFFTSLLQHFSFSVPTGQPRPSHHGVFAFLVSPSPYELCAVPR
(A reporter such as luciferase makes a cellular process visible.)

The target of assay [8] is Cytochrome P450 2C19 (Homo sapiens) (UniProt P33261). Put plainly: Cytochrome P450 Family 2 Subfamily C Member 19 (CYP2C19) small molecule antagonists: luciferase reporter qHTS assay (AID 1671197). Also: nearly all actives have a fitted effect of over 65% in size. Also: potency is read from the fitted curve at half-maximal effect. In outline: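 CYP2C19 P450-Glo, 1536-well qHTS. Cpd + enzyme/proluciferin substrate 10 min RT; + NADPH regen, 37C 1 h; stop with luciferin detection reagent, 20 min RT, luminescence (RLU). Pos ctrl ketoconazole.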
Cytochrome P450 2C19 (Homo sapiens), sequence (P33261 whole entry, looked up): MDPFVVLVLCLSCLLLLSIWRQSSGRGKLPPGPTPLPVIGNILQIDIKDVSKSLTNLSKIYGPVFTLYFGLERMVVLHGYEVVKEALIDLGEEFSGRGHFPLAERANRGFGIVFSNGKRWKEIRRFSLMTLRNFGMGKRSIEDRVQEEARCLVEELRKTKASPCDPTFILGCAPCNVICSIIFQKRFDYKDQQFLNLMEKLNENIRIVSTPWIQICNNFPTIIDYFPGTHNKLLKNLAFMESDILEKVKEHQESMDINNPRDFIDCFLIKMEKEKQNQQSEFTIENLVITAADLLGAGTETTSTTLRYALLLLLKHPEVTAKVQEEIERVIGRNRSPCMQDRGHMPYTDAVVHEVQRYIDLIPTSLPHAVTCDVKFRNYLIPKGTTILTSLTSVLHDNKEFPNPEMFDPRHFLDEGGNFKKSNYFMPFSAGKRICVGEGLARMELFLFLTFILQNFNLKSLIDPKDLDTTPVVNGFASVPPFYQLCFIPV

Assay [9] has as its target Cytochrome P450 1A2 (Homo sapiens) (UniProt P05177). Put plainly: Cytochrome P450 Family 1 Subfamily A Member 2 (CYP1A2) small molecule antagonists: luciferase reporter qHTS assay (AID 1671199). Also: nearly all actives have a fitted effect of over 50% in size. Also: potency is read from the fitted curve at half-maximal effect. In a few lines:
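Luminescence from luciferin formed by CYP1A2 from a proluciferin substrate, read 20 min after detection reagent. Compound was pre-incubated 10 min with enzyme-substrate, and reaction started with NADPH regeneration solution for 1 h at room temperature; furafylline control.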

The target in assay [10] is Voltage-gated inwardly rectifying potassium channel KCNH2 (Homo sapiens) (UniProt Q12809). Put plainly: Human Ether-a-go-go-Related Gene (hERG) channel small molecule antagonists: fluorescence cell-based qHTS assay (AID 1671200). Also: nearly all actives have a fitted effect of over 50% in size. Also: potency is read from the fitted curve at half-maximal effect. In a few lines:
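Measured: Tl+ flux via fluorescence (480/540 nm) in hERG-expressing U2OS cells after 1 h dye loading at room temperature.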
(The hERG channel carries a current that helps repolarise heart muscle cells.)

The target in assay [11] is Cytochrome P450 3A4 (Homo sapiens) (UniProt P08684). Description: Cytochrome P450 Family 3 Subfamily A Member 4 (CYP3A4) small molecule antagonists: luciferase reporter qHTS assay (AID 1671201). Also: nearly all actives have a fitted effect of over 50% in size. Also: potency is read from the fitted curve at half-maximal effect. In a few lines:
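Setup: enzyme-substrate mix, compound pin transfer, 10 min RT. Reaction: NADPH regeneration solution, 1 h RT. Readout: detection reagent stops turnover, luminescence measured after 20 min, expressed in relative luminescence units.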

In assay [12] the target is Cytochrome P450 2C9 (Homo sapiens) (UniProt P11712). Description: Cytochrome P450 Family 2 Subfamily C Member 9 (CYP2C9) small molecule antagonists: luciferase reporter qHTS assay (AID 1671198). Also: nearly all actives have a fitted effect of over 50% in size. Also: potency is read from the fitted curve at half-maximal effect. In outline: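 Enzyme-substrate mix preincubated with compound 10 min at room temperature; reaction started with NADPH regeneration solution, 1 h 37C. Luminescent luciferin product read after 20 min detection reagent.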
Cytochrome P450 2C9 (Homo sapiens), sequence (P11712 whole entry, looked up): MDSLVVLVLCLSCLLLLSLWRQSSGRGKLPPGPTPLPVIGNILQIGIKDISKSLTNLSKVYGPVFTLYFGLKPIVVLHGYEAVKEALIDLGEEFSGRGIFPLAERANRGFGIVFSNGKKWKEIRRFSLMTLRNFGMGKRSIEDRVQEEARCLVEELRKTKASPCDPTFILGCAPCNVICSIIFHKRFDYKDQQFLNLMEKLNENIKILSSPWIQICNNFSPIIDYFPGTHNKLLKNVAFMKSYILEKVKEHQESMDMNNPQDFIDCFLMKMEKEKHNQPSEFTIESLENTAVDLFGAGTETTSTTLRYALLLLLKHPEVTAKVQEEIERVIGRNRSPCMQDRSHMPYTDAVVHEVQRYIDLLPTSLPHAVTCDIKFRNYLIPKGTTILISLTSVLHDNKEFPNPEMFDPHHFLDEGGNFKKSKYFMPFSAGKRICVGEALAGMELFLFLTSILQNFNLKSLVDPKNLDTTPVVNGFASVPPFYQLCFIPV

Assay [13] has as its target Nuclear receptor subfamily 1 group I member 2 (Rattus norvegicus) (UniProt Q9R1A7). Description: Rat pregnane X receptor (rPXR) activation by small molecules, qHTS assay (AID 1346983). Also: nearly all actives have a fitted effect of over 20% in size. As to conditions: rPXR luciferase reporter cells, One-Glo luminescence, 24 h; max activation: active compounds read high. In outline: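 Luminescent readout (One-Glo luciferase, 30 min room temperature) followed 24 hr compound treatment at 37 C of rPXR cells plated 2,000 per well and preincubated 5hr; qHTS format with compounds delivered in DMSO.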

For assay [14], the target named is Nuclear receptor subfamily 1 group I member 2 (Homo sapiens) (UniProt O75469). Put plainly: CYP3A4 induction through human pregnane X receptor (PXR) by small molecules, qHTS assay (AID 1346984). Also: nearly all actives have a fitted effect of over 40% in size. In a few lines:
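Read-out is luminescence after One-Glo addition, following a 3 hr, 37C incubation with Luciferin-IPA CYP3A4 substrate (3uM final). Before that, compounds were on DPX-2 cells (HepG2 co-transfected with PXR element plus CYP3A4-promoter luciferase) for 24 hr at 37C.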

The target is the same in assay [15]. Put plainly: Human pregnane X receptor (PXR) activation by small molecules, qHTS assay (AID 1346985). Also: nearly all actives have a fitted effect of over 40% in size. In outline: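 DPX-2 cells (HepG2 co-transfected with a PXR response element and a CYP3A4-promoter luciferase construct) were seeded at 2,000 per well, rested 5 hr at 37C, then exposed to DMSO-dissolved compounds for 24 hr. Activation was read as luciferase luminescence.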

Molecules are shown by their SMILES. A number with no mark means an inactive call. Inconclusive results are not listed. Calls of active or inactive are those of the source. Calls follow the shape of the dose curve; as a rule, active = well fitted curve in the direction sought with a large enough effect in the repeat runs; inconclusive = weak or mixed curves; inactive = no such curve, though single readings can be large; an effect the other way counts as inactive or inconclusive.
% is scaled to controls: 0 for no effect and ±100 for the full control effect.

Nuclear receptor subfamily 1 group I member 2 (Homo sapiens), sequence (O75469 whole entry, looked up): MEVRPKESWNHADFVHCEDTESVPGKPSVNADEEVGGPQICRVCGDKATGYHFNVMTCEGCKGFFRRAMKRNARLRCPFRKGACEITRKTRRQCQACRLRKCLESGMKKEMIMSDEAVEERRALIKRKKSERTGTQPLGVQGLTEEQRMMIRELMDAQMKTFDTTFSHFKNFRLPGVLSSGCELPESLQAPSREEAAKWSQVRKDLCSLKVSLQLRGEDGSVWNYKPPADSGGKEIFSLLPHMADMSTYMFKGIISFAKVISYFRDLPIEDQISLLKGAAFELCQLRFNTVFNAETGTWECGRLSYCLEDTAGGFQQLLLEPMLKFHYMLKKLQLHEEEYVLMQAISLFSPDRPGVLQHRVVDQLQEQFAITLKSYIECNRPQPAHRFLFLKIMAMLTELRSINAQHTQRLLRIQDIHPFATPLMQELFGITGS
Cytochrome P450 3A4 (Homo sapiens), sequence (P08684 whole entry, looked up): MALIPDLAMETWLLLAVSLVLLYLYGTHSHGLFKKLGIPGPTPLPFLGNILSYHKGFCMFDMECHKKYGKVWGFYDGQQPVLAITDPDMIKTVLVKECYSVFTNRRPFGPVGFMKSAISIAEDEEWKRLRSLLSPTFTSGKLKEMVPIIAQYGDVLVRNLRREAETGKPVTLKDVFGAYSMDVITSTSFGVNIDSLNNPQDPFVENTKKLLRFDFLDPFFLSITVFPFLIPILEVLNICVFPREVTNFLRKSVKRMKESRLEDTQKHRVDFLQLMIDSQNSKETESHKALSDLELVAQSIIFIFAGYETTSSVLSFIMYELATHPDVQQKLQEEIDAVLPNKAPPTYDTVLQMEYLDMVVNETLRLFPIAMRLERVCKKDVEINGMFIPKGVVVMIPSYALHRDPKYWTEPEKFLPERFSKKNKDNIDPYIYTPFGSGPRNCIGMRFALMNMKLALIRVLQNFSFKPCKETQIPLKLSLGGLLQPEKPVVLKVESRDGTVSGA
Cytochrome P450 1A2 (Homo sapiens), sequence (P05177 whole entry, looked up): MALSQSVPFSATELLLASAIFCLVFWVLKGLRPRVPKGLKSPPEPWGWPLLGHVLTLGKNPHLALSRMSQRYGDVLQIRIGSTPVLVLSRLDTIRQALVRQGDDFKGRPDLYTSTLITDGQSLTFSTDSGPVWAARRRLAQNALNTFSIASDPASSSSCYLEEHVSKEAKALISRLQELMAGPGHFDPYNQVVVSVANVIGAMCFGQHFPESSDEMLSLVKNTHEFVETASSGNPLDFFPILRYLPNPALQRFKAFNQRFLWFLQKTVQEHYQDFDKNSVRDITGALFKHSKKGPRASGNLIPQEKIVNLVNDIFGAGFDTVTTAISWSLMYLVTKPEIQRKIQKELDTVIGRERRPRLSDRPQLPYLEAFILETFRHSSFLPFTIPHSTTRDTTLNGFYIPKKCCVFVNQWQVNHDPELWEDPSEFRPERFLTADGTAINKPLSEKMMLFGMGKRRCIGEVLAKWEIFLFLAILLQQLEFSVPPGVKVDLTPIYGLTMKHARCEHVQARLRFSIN
Voltage-gated inwardly rectifying potassium channel KCNH2 (Homo sapiens), sequence (Q12809 whole entry, looked up): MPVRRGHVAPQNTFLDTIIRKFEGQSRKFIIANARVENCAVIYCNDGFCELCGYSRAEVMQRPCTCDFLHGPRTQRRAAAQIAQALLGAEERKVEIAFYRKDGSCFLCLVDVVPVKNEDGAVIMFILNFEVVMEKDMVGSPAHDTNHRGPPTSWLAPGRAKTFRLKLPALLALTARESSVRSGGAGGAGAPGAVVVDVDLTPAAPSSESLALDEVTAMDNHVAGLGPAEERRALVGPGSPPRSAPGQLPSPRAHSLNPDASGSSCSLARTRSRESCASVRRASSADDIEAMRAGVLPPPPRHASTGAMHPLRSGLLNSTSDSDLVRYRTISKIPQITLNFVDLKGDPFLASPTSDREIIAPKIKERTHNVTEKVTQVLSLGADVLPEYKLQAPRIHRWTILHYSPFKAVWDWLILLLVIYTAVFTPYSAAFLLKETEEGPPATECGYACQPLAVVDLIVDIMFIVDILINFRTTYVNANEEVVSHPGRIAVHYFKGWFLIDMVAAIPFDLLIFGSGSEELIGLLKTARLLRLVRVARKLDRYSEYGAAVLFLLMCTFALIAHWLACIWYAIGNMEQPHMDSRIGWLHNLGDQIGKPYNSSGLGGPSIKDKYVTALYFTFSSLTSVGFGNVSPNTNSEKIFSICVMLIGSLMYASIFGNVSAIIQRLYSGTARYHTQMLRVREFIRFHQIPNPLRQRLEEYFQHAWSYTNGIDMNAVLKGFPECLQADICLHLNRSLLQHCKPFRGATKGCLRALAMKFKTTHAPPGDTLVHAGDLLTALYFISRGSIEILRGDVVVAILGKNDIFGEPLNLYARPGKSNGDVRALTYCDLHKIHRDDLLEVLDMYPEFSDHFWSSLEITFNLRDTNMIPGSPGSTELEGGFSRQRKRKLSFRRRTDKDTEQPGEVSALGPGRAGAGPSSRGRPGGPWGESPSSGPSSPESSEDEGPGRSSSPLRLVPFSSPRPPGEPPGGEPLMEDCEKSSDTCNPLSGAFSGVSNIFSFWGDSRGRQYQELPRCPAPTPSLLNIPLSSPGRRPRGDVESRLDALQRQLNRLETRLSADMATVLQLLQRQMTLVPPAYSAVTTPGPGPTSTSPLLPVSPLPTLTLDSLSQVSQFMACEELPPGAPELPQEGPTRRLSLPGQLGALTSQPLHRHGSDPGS
Nuclear receptor subfamily 1 group I member 2 (Rattus norvegicus), sequence (Q9R1A7 whole entry, looked up): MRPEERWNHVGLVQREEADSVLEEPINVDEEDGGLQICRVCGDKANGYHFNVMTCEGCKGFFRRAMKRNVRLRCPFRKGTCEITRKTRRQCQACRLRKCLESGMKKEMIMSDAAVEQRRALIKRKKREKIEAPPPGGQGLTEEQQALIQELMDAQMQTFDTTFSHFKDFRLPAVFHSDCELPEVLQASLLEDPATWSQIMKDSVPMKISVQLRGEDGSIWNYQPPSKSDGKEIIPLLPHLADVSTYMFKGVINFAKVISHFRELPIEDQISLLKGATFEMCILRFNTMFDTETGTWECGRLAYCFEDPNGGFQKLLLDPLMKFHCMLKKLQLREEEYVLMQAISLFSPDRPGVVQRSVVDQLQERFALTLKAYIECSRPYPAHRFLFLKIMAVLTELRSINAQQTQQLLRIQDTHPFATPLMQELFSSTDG

Regarding `ON(Cc1ccccc1)Cc1ccccc1`, the Potency entry in assay [1], in assay [2], in assay [3], in assay [5] and in [10] was “inactive” each time. Further, the call in assay [4] was inactive. Besides, the Potency in assay [6] is 34.4 µM (active); in assay [7], 35.6 µM (active); in assay [8], 7.1 µM (active); in assay [9], 5.64 µM (active); in [11], 10 µM (active).
As to `CCC(C)(C)C1CCC(O)CC1` (stereo not given), the Potency entry in assay [1], in assay [2], in assay [3], in [5], in assay [6] and in assay [7] was “inactive” throughout. The Potency result in [8], in assay [12] and in assay [11] was “inactive” each time. Moreover, the outcome in [4] was inactive.
Consider `O=Cc1c(Cl)cccc1Cl`, for which the Potency result in assay [1], in [2], in assay [3], in [5], in assay [6] and in assay [7] was “inactive” in each case. For the same compound, the Potency entry in assay [8], in assay [12], in assay [10] and in assay [11] was “inactive” each time. Further, in [4], the compound was called inactive.
On to `NCC1CCCC(CN)C1` (stereo not given), for which the Potency result in assay [1], in [2], in assay [3], in assay [5], in assay [6] and in [8] was “inactive” each time. For the same compound, the Potency result in [12], in assay [9], in assay [10] and in [11] was “inactive” in each case. Further, the compound was called inactive in assay [4].
Turning to `C=CC(=O)NCOCC(C)C`, the Potency entry in assay [1], in assay [2], in assay [3], in [5], in assay [6] and in assay [7] was “inactive” throughout. Besides, the Potency result in assay [8], in assay [12], in assay [10] and in assay [11] was “inactive” each time. Also, the outcome in assay [4] was inactive.
As to `Cc1occc1C(=O)Nc1ccc(C(=O)N2CCC(F)(F)/C(=C\C(=O)N3CCC(N4CCCCC4)CC3)c3ccccc32)cc1`, the Potency in [1] was 17 µM (active); in assay [6], 19.1 µM (active); in assay [7] it was 2.79 µM (active); in [9], 9.9 µM (active); in [10], 6.09 µM (active); in [11], 0.394 µM (active). Moreover, the Potency result in [2], in assay [3] and in [8] was “inactive” throughout. Also, the call in [4] was inactive.
Consider `C[Si](NC1CCCCC1)(NC1CCCCC1)NC1CCCCC1`, for which the Potency entry in assay [1], in assay [2], in assay [3], in assay [5], in assay [6] and in [8] was “inactive” each time. The Potency result in [10] and in assay [11] was “inactive” throughout. Also, the call in assay [4] was inactive.
For the compound `CC(CCO)CCc1ccccc1` (stereo not given), the Potency result in [1], in [2], in assay [3], in assay [5], in assay [6] and in [7] was “inactive” each time. For the same compound, the Potency entry in assay [10] and in assay [11] was “inactive” in each case. Further, the figures for the Potency in assay [8], in assay [12] and in assay [9] were 7.96 µM (active), 35.6 µM (active) and 22.4 µM (active), respectively.
Turning to `CC(C)C(OC(=O)c1ccccc1)C(C)(C)COC(=O)c1ccccc1` (stereo not given), the Potency entry in assay [1], in assay [2], in assay [3], in assay [5], in assay [7] and in assay [11] was “inactive” each time. For the same compound, the call in [4] was inactive. The Potency in assay [8] is 6.33 µM (active); in assay [12], 2 µM (active); in assay [9], 35.6 µM (active).
`C=CC(C)=CCC=C(C)C`: the Potency entry in assay [1], in assay [2], in assay [3], in assay [5], in assay [7] and in assay [10] was “inactive” in each case. Besides, in assay [4], the call was inactive. The Potency is 63.3 µM (active) in assay [12] and 28.3 µM (active) in assay [11].
On to `CCCCC1C(=O)N(c2ccccc2)N(c2ccc(O)cc2)C1=O` (stereo not given), for which the Potency in assay [1] is 26.6 µM (active); in [3] it was 3.76 µM (active); in assay [5], 29.8 µM (active); in assay [6], 11.9 µM (active); in assay [8], 17.4 µM (active); in assay [12], 9.77 µM (active). Further, the Potency result in assay [2], in [14], in assay [15], in [9] and in [10] was “inactive” throughout. For the same compound, the max activation in [13] is 1.09%.
